The values below come from PubChem BioAssay (Tox21).

Molecules are shown by their SMILES. Values without a mark were called inactive. Inconclusive results are not listed. Active and inactive are the calls of the source. Unless noted, calls follow the shape of the dose curve; as a rule, active = well fitted curve in the direction sought with a large enough effect in the repeat runs; inconclusive = weak or mixed curves; inactive = no such curve, though single readings can be large; an effect the other way counts as inactive or inconclusive.

Assay [1] can be described thus: qHTS assay to identify small molecule agonists of the hypoxia (HIF-1) signaling pathway - cell viability counter screen (AID 1224844; calls by dose curve; also: nearly all actives have a fitted effect of over 50% in size; also: potency is read from the fitted curve at half-maximal effect). The following applies: HRE-bla ME-180 viability, CellTiter-Glo luminescence, 17 h; series mostly up to 76.8 µM. In a few lines: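 In this counter screen, HRE-bla ME-180 cell viability after 17 hrs of compound exposure at 37C was read by CellTiter-Glo luminescence, multiplexed with the beta-lactamase reporter measurement.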
On the technique in general: Quantitative high-throughput screening tests each substance at several concentrations.

Assay [2] can be described thus: qHTS assay to identify small molecule agonists of H2AX (AID 1224845; active = well fitted activation curve with a large enough effect in the signal ratio in the repeat runs, not every such curve was filed as active; the % refers to the signal ratio). The following applies: CHO-K1 phospho-H2AX Ser139 HTRF, 3 h; series mostly up to 154 µM. In a few lines: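 Phospho-H2AX Ser139 measured by HTRF (ex 320 nm; em 665 and 620 nm) after 24 hr antibody incubation. Compounds, 15 concentrations, 0.76% DMSO, were applied to CHO-K1 cells for 3hr at 37C before lysis.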

Assay [3] is described as follows: qHTS assay to identify small molecule agonists of the hypoxia (HIF-1) signaling pathway (AID 1224846; active = well fitted activation curve with a large enough effect in the signal ratio in the repeat runs, not every such curve was filed as active; the % refers to the signal ratio). The following applies: HRE-bla ME-180 cells, beta-lactamase ratio, 17 h; series mostly up to 76.8 µM. A digest of the protocol:
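ME-180 HRE-bla reporter cells; compounds in DMSO, 17 h at 37C; read-out beta-lactamase via CCF4-AM FRET.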

A short description of assay [4]: qHTS assay to identify small molecule agonists of H2AX - cell viability counter screen (AID 1224847; calls by dose curve; also: top concentration of the series differs between compounds; nearly all actives have a fitted effect of over 30% in size). The settings on record: CHO-K1 viability, CellTiter-Glo luminescence, 3 h; series mostly up to 154 µM. A digest of the protocol:
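Cytotoxicity counter screen in wild-type CHO-K1 cells: a 3 hr compound treatment at 37C across 15 concentrations, followed by CellTiter-Glo luminescence to gauge viable cells.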

A short description of assay [5]: qHTS RealTime-Glo MT Cell Viability Assay in HepG2 cells - 24 hour (AID 1224867). Also: nearly all actives have a fitted effect of over 50% in size. The settings on record: RealTime-Glo luminescence; series mostly up to 76.8 µM. In a few lines: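 Compound treatment began 5 h after plating HepG2 cells (600/well) with NanoLuc luciferase and prosubstrate. Plates stayed at 37 C for 40 h; luminescence was captured at six time points, 0 h through 40 h.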

A short description of assay [6]: qHTS RealTime-Glo MT Cell Viability Assay in HEK293 cells - 32 hour (AID 1224868). Also: nearly all actives have a fitted effect of over 50% in size. Also: potency is read from the fitted curve at half-maximal effect. The settings on record: RealTime-Glo luminescence; series mostly up to 76.8 µM. In a few lines:
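Quantitative high-throughput screen of the Tox21 10K library in HEK293: cells and RealTime-Glo reagents plated together, compound added at 5 h, luminescence monitored through 40 h at 37 C.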

Assay [7] in a line: A CellTox Green Cytotoxicity Assay to monitor cytotoxicity in HEK293 cells - 0 hour (AID 1224869). Also: nearly all actives have a fitted effect of over 50% in size. The following applies: CellTox Green fluorescence; series mostly up to 76.8 µM. In a few lines: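 Real-time, in one plate: 600 HEK293 cells/well with dead-cell DNA dye, pinned compound after 5 h, 37 C incubation over 40 h; viable cells give no appreciable fluorescence.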
Assay [8] is described as follows: qHTS assay to identify small molecule antagonists of the estrogen related receptor (ERR) signaling pathway from Tox21 library (AID 1224848). Also: nearly all actives have a fitted effect of over 50% in size. The settings on record: ERR reporter cell line, luciferase antagonist mode, 18 h; series mostly up to 92.4 µM. A digest of the protocol: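 Luciferase luminescence (ONE-Glo, 30 min room temperature) was the read-out. Cells of the NTP-supplied ERR line, 2,000 per well, were given 6 h at 37 C before compound addition in DMSO and 18 h exposure at 37 C.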

Assay [9] is described as follows: qHTS assay to identify small molecule agonists of the estrogen related receptor (ERR) signaling pathway from Tox21 library (AID 1224849; calls by dose curve; also: nearly all actives have a fitted effect of over 15% in size). The following applies: ERR reporter cell line, ONE-Glo luciferase, 18 h; at 92.4 µM (top of the series) unless noted. In a few lines:
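Luciferase activity in ERR pathway reporter cells served as the agonist readout; exposure lasted 18 h at 37 C, with ONE-Glo detection after 30 min at room temperature.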
% is scaled to controls: 0 for no effect and ±100 for the full control effect.

`CC(=O)OCC(C)C`: the Potency entry in assay [1], in assay [2], in [4], in assay [5], in assay [6] and in assay [7] was “inactive” each time. Also, in assay [3], the result was inactive.

As to `O=C(Oc1ccccc1)c1ccc2ccccc2c1O`, the Potency result in assay [1], in [2], in assay [8], in assay [5], in assay [6] and in assay [7] was “inactive” throughout. Also, the result in [3] was inactive. For the same compound, the activity change, positive = activation in assay [9] is 116% (active).

In the case of `CC(C)(O)c1coc(S(=O)(=O)NC(=O)Nc2c3c(cc4c2CCC4)CCC3)c1`, the Potency result in assay [1], in [2], in assay [4], in [5], in [6] and in assay [7] was “inactive” throughout. Also, the outcome in [3] was inactive.

For the compound `CCCCOCCOC(=O)c1cccnc1`, the Potency entry in [1], in [2], in [4], in assay [5], in [6] and in [7] was “inactive” throughout. The outcome in assay [3] was inactive.

Turning to `Cc1ccc2nc(N)[nH]c(=O)c2c1Sc1ccncc1`, the Potency result in [1], in assay [4] and in assay [7] was “inactive” throughout. Moreover, in assay [3], the result was inactive. In addition, the activity change, positive = activation in assay [9] is -24.3% [at 42.5 µM].

For the compound `C=C(C)c1ccccc1`, the Potency result in assay [1], in assay [2], in assay [4], in assay [5] and in assay [7] was “inactive” in each case.

On to `O=C(/C=C/c1ccc([N+](=O)[O-])cc1)c1ccccc1`, for which the Potency in assay [1] and in assay [6] was 24.6 µM (active) in each case. The Potency entry in assay [4] was “inactive”.

For the compound `COc1ccc(CCN(C)CCCN2CCc3cc(OC)c(OC)cc3CC2=O)cc1OC`, the Potency entry in assay [1], in assay [2], in assay [5] and in assay [6] was “inactive” in each case. In addition, the result in [3] was inactive.
